# Pf growth 48h: P. falciparum growth inhibition at 48 hours (one generation); P. falciparum luciferase growth in erythrocytes, 48 h; Potency, µM (titrated, usually from 28.7 µM), without a hit: top-dose activity change, negative = inhibition, hits mostly inhibitors; 310,000 tested, 5.9% active; note: potency is the fitted concentration of half-maximal effect; % is set by controls: 0 for no effect and ±100 for the full control effect
#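 A one-generation exposure of luciferase-tagged malaria parasites in RPMI 1640/Albumax erythrocyte culture, 37 C and 5% CO2. Inhibition is inferred from decreased luminescence after adding detection reagent.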
# Pf growth 96h: P. falciparum growth inhibition at 96 hours; P. falciparum luciferase reporter growth, 96 h; 320,000 tested, 6.9% active; AID 504834; Potency, µM (doses to about 28.7 µM), for the others: at the top dose activity change, negative = inhibition, most hits filed as inhibitors; note: potency is the fitted concentration of half-maximal effect; % is set by controls: 0 for no effect and ±100 for the full control effect
#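 96 h incubation, 37 C, 5% CO2, of luciferase-reporter P. falciparum-infected RBCs (2% hematocrit, 0.05% parasitemia final) with test compounds; endpoint luminescence.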
# Shiga toxin inh: Shiga toxin inhibition; inhibition, % at 38.7 µM; 290,000 tested, 9.2% active; Vero cells, Shiga toxin protein synthesis inhibition reporter; in the data active = inhibition mostly above about 28%, no sharp cut-off; inactive = mostly below about 43%; note: 0% is about no effect
# Cycloheximide cs: counter-screen for Shiga toxin inhibitors: cycloheximide protein synthesis inhibition; max response, %; AID 2314; 300,000 tested, 12% active; cell reporter, cycloheximide protein synthesis inhibition counterscreen; in the data active = max response mostly above about 13%, no sharp cut-off; inactive = mostly below about 14%; note: read at 38.3 µM for the half of the compounds with a filed dose; 0% is about no effect
# * hit, by the source's call; i = inactive; ? = inconclusive; . = no result shown; [ ] = remark or other dose. Compounds with a hit are over-represented: about 21% of the library has one in this group of screens. Unless noted, calls come from the whole dose curve; as a rule, active = well fitted inhibition curve with a large enough effect; inconclusive = small, poorly fitted or top-dose-only effect, or another doubt; inactive = no such curve, though single readings can be large or run the other way.
SMILES,Pf growth 48h,Pf growth 96h,Shiga toxin inh,Cycloheximide cs
CC(=O)c1ccc(S(=O)(=O)Nc2ccc(C(=O)N3CCC3)cc2)cc1,1%,5%,.,.
CC(=O)Nc1cccc(C(=O)/C=C/c2cccs2)c1,-19%,?,82*,54*
Cc1cc(C)c2[nH]c(=O)c(CN(Cc3nnnn3C3CCCC3)C3CCCCC3)cc2c1,-2%,1%,15,4
FC(F)(F)c1cccc(Cc2noc(CN3CCC(c4ccncc4)CC3)n2)c1,?,?,-3,-2
COc1cc(/C=N/N=C2/NC(=O)C(CC(=O)O)S2)ccc1OCc1ccc(Cl)cc1 (stereo not drawn),41%,?,38,20*
O=c1oc2cc(Cl)ccc2n1CSc1nc2ccccc2s1,.,?,58*,31*
CCOC(=O)C1=C(CSc2nc(C)ccc2C#N)OC(N)=C(C#N)C1c1cccc(OC)c1OC (stereo not drawn),55%,6.6µM*,9,13
COc1ccc(-n2ccnc2CN2CCCC(CO)(Cc3cccc(OC)c3)C2)cc1 (stereo not drawn),?,?,11,-4
Cc1ccc2nc(-c3ccc(N)cc3)sc2c1,0%,i,11,30*
CN(C)S(=O)(=O)c1ccc(N2CCCC2)c(C(=O)NC2CCC(O)CC2)c1 (stereo not drawn),-14%,-6%,.,.
CCN1C(=S)N[C@@H](c2cccs2)C(C(=O)OC)=C1C,?,36%,2,-3
COc1cc(NC(=O)C2CCCN2S(=O)(=O)c2ccc3c(c2)CC(C)N3C(C)=O)cc(OC)c1 (stereo not drawn),-19%,?,-2,2
CC(C)(C)NC(=O)C1CCN(C(=O)c2ccc(-c3ccccc3)cc2)CC1,9.3µM*,.,15,14
O=[N+]([O-])c1cccc(S(=O)(=O)N/N=C/c2ccc(O)cc2)c1,13%,-26%,-11,-1
Cc1cc(C)cc(NC(=O)c2ccc(S(=O)(=O)C(F)F)cc2)c1,34%,34%,21,8
COC(=O)NC(NC(=S)Nc1ccc([N+](=O)[O-])cc1)C(Cl)(Cl)Cl (stereo not drawn),12µM*,-6%,-5,-3
C/C(N)=C(/C#N)C(=O)CSc1nnc(Cc2ccccc2F)n1N,10%,96%,-6,1
Cc1ccc(C)c(C(=O)CSc2nnnn2-c2cccnc2)c1,-8%,10%[5.75 µM],29,10
O=C(CSc1nnc2sc3ccccc3n12)c1ccco1,62%,2%,100*,40*
CCn1cc(C2C(C(=O)Nc3cc(C)ccn3)=C(C)NC3=C2C(=O)CC(C)(C)C3)c(C)n1 (stereo not drawn),-16%,?,-4,-2
COc1ccc(C(=O)N2CCCC(CNC(=O)c3ccccc3Cl)C2)o1 (stereo not drawn),0%,68%,20,18*
O=C(CC1C(=O)NCCN1Cc1ccccc1C(F)(F)F)NCCc1ccccn1 (stereo not drawn),11%,-13%,-11,-1
COc1ccc(C)cc1NC(=O)COC(=O)CCC(=O)c1cccs1,?,-24%,.,.

# Screening results as filed in PubChem BioAssay.
